Data taken from PubChem BioAssay AID1159580 (chemical genetic matrix, 2015).
Values joined by “and” are separate entries in the source; they are usually repeats but may differ in a detail not shown here. Equal entries are not always repeated. Out of some 5,500 compounds screened, about 2,000 (36%) were called active. Roughly 18% stayed inconclusive and do not appear here. Cut-off read from the data, not from the text of the source: active = normalized growth mostly below about 0.91 (no sharp cut-off); inconclusive = no clear call, values can overlap the other calls; inactive = mostly above about 0.92. The list shows a part of the results.

Assay: chemical genetic growth profiling, strain panel (AID 1159580);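 note: tested at 20 µM; growth read once vehicle control cultures reached saturation at 30 °C; 1 = growth at the plate median or of vehicle wells; lower values mean less growth of the strain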
Details: S. cerevisiae deletion strains, growth OD

Measured: normalized growth

CN(C)CCOC(=O)C(c1ccccc1)C1(O)CCCC1 (stereo not drawn)
inactive: locus YAL013W, strain DEP1, active compounds read low 1.01 | locus YAL021C, strain ccr4, active compounds read low 0.987 | locus YAL026C, strain drs2, active compounds read low 1.03 | locus YAL030W, strain snc1, active compounds read low 0.99 | locus YBL061C, strain skt5, active compounds read low 0.995 | locus YBR009C, strain hhf1, active compounds read low 1 | locus YBR021W, strain FUR4, active compounds read low 0.991 | locus YBR023C, strain chs3, active compounds read low 1 | locus YBR171W, strain sec66, active compounds read low 0.97 | locus YBR229C, strain ROT2, active compounds read low 0.998 | locus YBR231C, strain swc5, active compounds read low 0.972 | locus YBR279W, strain paf1, active compounds read low 0.992 | locus YCL011C, strain gbp2, active compounds read low 1.01 | locus YCL016C, strain dcc1, active compounds read low 1.03 | locus YCL029C, strain bik1, active compounds read low 1.02 | locus YCL061C, strain MRC1, active compounds read low 0.993 | locus YCL069W, strain vba3, active compounds read low 0.991 | locus YCR088W, strain abp1, active compounds read low 0.981 | locus YDL005C, strain med2, active compounds read low 0.991 | locus YDL035C, strain GPR1, active compounds read low 1.01 | locus YDL040C, strain nat1, active compounds read low 0.974 | locus YDL074C, strain BRE1, active compounds read low 1.02 | locus YDL101C, strain DUN1, active compounds read low 0.998 | locus YDL185W, strain tfp1, active compounds read low 1.01 | locus YDL192W, strain arf1, active compounds read low 1.02 | locus YDR001C, strain nth1, active compounds read low 0.963 | locus YDR069C, strain doa4, active compounds read low 0.99 | locus YDR101C, strain arx1, active compounds read low 1 | locus YDR137W, strain rgp1, active compounds read low 1.04 | locus YDR150W, strain NUM1, active compounds read low 0.998 | locus YDR159W, strain sac3, active compounds read low 1.01 | locus YDR162C, strain NBP2, active compounds read low 1.01 | locus YDR195W, strain ref2 0.925 | locus YDR297W, strain sur2, active compounds read low 0.981 | locus YDR318W, strain mcm21, active compounds read low 1.01 | locus YDR334W, strain swr1, active compounds read low 0.984 | locus YDR335W, strain msn5, active compounds read low 0.985 | locus YDR388W, active compounds read low 1.01 | locus YDR392W, strain spt3, active compounds read low 1.08 | locus YDR502C, strain sam2, active compounds read low 1.02 | locus YEL003W, strain gim4, active compounds read low 0.978 | locus YEL037C, strain rad23, active compounds read low 0.984 | locus YEL061C, strain CIN8 (second series), active compounds read low 0.984 | locus YEL061C, strain CIN8, active compounds read low 1 | locus YER015W, strain faa2, active compounds read low 0.999 | locus YER016W, strain bim1, active compounds read low 1.01 | locus YER110C, active compounds read low 1.02 | locus YER111C, strain swi4, active compounds read low 0.971 | locus YER155C, strain BEM2 (second series), active compounds read low 1 | locus YER155C, strain BEM2, active compounds read low 0.996 | locus YER167W, strain BCK2, active compounds read low 1 | locus YFR010W, strain ubp6, active compounds read low 0.962 | locus YGL078C, strain dbp3, active compounds read low 1.01 | locus YGL086W, strain mad1, active compounds read low 1.02 | locus YGL167C, strain pmr1, active compounds read low 0.974 | locus YGL173C, strain kem1, active compounds read low 0.989 | locus YGL227W, strain vid30, active compounds read low 0.988 | locus YGL240W, strain doc1, active compounds read low 0.963 | locus YGL248W, strain PDE1, active compounds read low 1.01 | locus YGL253W, strain hxk2, active compounds read low 1 | locus YGR135W, strain pre9, active compounds read low 1.03 | locus YGR252W, strain gcn5, active compounds read low 0.964 | locus YHR013C, strain ard1, active compounds read low 1.02 | locus YHR027C, strain rpn1, active compounds read low 1.01 | locus YHR030C, strain SLT2, active compounds read low 1 and 0.988 | locus YHR079C, strain IRE1 (second series), active compounds read low 1.01 | locus YHR079C, strain IRE1, active compounds read low 1 | locus YHR094C, strain hxt1, active compounds read low 1.02 | locus YHR129C, strain ARP1, active compounds read low 1 | locus YHR142W, strain chs7, active compounds read low 0.985 | locus YHR200W, strain rpn10, active compounds read low 1.02 | locus YIL066C, strain RNR3, active compounds read low 1.01 | locus YIL073C, strain SPO22, active compounds read low 1.02 | locus YIL125W, strain kgd1, active compounds read low 1.01 | locus YIR030C, strain dcg1, active compounds read low 1.03 | locus YJL092W, strain hpr5, active compounds read low 0.981 | locus YJL095W, strain BCK1 (second series), active compounds read low 0.996 | locus YJL095W, strain BCK1, active compounds read low 1.02 and 0.991 | locus YJL115W, strain asf1, active compounds read low 0.97 | locus YJL129C, strain trk1, active compounds read low 0.96 | locus YJL134W, strain LCB3, active compounds read low 1 | locus YJL154C, strain vps35, active compounds read low 0.972 | locus YJL164C, strain tpk1, active compounds read low 1.01 | locus YJL166W, strain qcr8, active compounds read low 0.978 | locus YJL168C, strain set2, active compounds read low 1.01 | locus YJL187C, strain SWE1 (second series), active compounds read low 1.02 | locus YJR043C, strain POL32, active compounds read low 1.01 | locus YJR066W, strain TOR1, active compounds read low 0.995
